± gives the standard deviation of the averaged measurements. Whole data set: some 33,000 sequences, median “E-score (rank enrichment, -0.5 to 0.5)” near -0.0043, cut for the highest 2% near 0.24. This is one part of a sample in which the highest values are shown more often than they occur.
What follows are sequences tested on 2Sp-muMax20 (muMax20 with two 2,6-bis(methyl)pyridine Cys staples) (assay: PBM 8-mer E-score (E-score (rank enrichment, -0.5 to 0.5)); higher = stronger preferential binding).
Protocol: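 Protein binding microarray (universal PBM chip covering all 10-mers in fixed probe flanks) with chemically synthesized human Max(13-93) bHLH-LZ analogs (not full-length Max) bearing noncanonical residues (hArg, Tha, Aib, Nle at 65) and aromatic Cys staples. Read-out per 8-mer (and its reverse complement): E-score (rank-based enrichment, -0.5 to 0.5) and Z-score of median probe intensity.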

Row | Sequence | PBM 8-mer E-score
1 | CGTCCTAG | -0.188 ± 0.035
2 | GCTTCAGA | -0.0923 ± 0.073
3 | ATGGCTGG | -0.00368 ± 0.018
4 | CTGATACA | -0.0277 ± 0.11
5 | ACCGCAAA | -0.161 ± 0.043
6 | ATTACAGA | -0.0244 ± 0.14
7 | ACTACACA | 0.317 ± 0.02
8 | CTTATGCA | 0.0234 ± 0.047
9 | AACGTGCG | 0.129 ± 0.11
10 | CACATTCG | 0.00422 ± 0.036
11 | GCCCGGGC | -0.296 ± 0.055
12 | CTAAATTA | -0.0028 ± 0.045
13 | AAATACTA | 0.183 ± 0.026
14 | GATTAATC | -0.0645 ± 0.077
15 | TAGCCCCA | 0.324 ± 0.022
16 | CTATTTTA | 0.224 ± 0.026
17 | TCCACCCA | 0.00246 ± 0.039
18 | AGAGCCAA | 0.00188 ± 0.0012
19 | CTCCTGCA | -0.0859 ± 0.085
20 | GAGGTCCC | -0.243 ± 0.0028
21 | CACGCGCA | 0.0178 ± 0.093
22 | CTAGGGGA | 0.0989 ± 0.024
23 | GTTATAGA | 0.175 ± 0.05
24 | AGACGTGA | 0.0537 ± 0.03
25 | GTATTAGA | 0.182 ± 0.073

Row | Sequence | PBM 8-mer E-score
26 | CATCTATA | 0.288 ± 0.024
27 | GAGACCCA | -0.1 ± 0.07
28 | AAATGGCA | 0.155 ± 0.028
29 | GGATGACA | -0.0339 ± 0.094
30 | ATCACCAC | 0.276 ± 0.0035
31 | AGCACGCA | 0.00395 ± 0.075
32 | AAATAGGT | 0.241 ± 0.0095
33 | AGCATTAG | 0.0579 ± 0.1
34 | CACACGTA | 0.0876 ± 0.11
35 | CCCGCCCC | 0.281 ± 0.022
36 | GCACGCGC | 0.331 ± 0.018
37 | GGATAAAA | 0.0526 ± 0.098
38 | ATATTGCG | 0.117 ± 0.029
39 | CCTCAAAG | -0.168 ± 0.0062
40 | GATGCACA | 0.0774 ± 0.012
41 | TGCGCACA | 0.124 ± 0.025
42 | TATTTAAA | 0.155 ± 0.05
43 | ACGCACGT | 0.277 ± 0.0066
44 | ACCCCATG | 0.297 ± 0.047
45 | CGACACTC | -0.159 ± 0.094
46 | TTCGGCAA | 0.0437 ± 0.12
47 | GATCTTCC | -0.219 ± 0.038
48 | AGAACGGA | -0.258 ± 0.028
49 | GGTCTCAC | 0.0156 ± 0.0022
50 | ACCGCGTC | -0.0765 ± 0.041

Row | Sequence | PBM 8-mer E-score
51 | GCTAGTCA | 0.103 ± 0.052
52 | CCAGTATC | -0.0909 ± 0.022
53 | AGTATCTA | 0.3 ± 0.034
54 | AAAATTAA | 0.126 ± 0.057
55 | AGCATTAT | 0.266 ± 0.05
56 | ATCGATAA | 0.00019 ± 0.013
57 | GGTGATCA | 0.0137 ± 0.0046
58 | GTGATGCA | 0.186 ± 0.078
59 | ATTATACC | 0.238 ± 0.031
60 | ATTTCGTG | 0.166 ± 0.031
61 | CTTATGAC | 0.0201 ± 0.0061
62 | AAACCCCC | -0.303 ± 0.11
63 | GCGATCGC | 0.241 ± 0.049
64 | ATTTTATG | 0.0502 ± 0.14
65 | AAATGTAG | 0.134 ± 0.1
66 | AGCATGAT | 0.131 ± 0.051
67 | GAATTGAA | 0.0949 ± 0.085
68 | CAGCGTGG | 0.039 ± 0.028
69 | TACATGCA | 0.222 ± 0.018
70 | CTACGTGA | -0.0272 ± 0.054
71 | AGACCGCG | 0.0661 ± 0.0043
72 | ATCCCCAA | 0.274 ± 0.036
73 | ATTGTTTA | -0.0168 ± 0.043
74 | ATGTACTG | 0.0436 ± 0.099
75 | TCAACCGA | -0.0249 ± 0.02

Row | Sequence | PBM 8-mer E-score
76 | GGGAGTTA | 0.245 ± 0.029
77 | TATGCGCA | 0.267 ± 0.026
78 | GGCTTACC | -0.108 ± 0.026
79 | GACATGAC | 0.00058 ± 0.047
80 | ATTTCGTC | 0.279 ± 0.019
81 | CCACGTCC | -0.117 ± 0.06
82 | TACAAAAA | 0.26 ± 0.052
83 | AATAACAT | 0.221 ± 0.13
84 | CTAACATC | 0.0136 ± 0.022
85 | ACATACAC | 0.0759 ± 0.032
86 | GTAGCTTA | 0.179 ± 0.047
87 | CTGGCAAA | -0.0382 ± 0.063
88 | ACTCCCCA | 0.282 ± 0.067
89 | AGCATGCG | 0.275 ± 0.0033
90 | GAGTTATA | 0.104 ± 0.048
91 | TACCCTGA | 0.0285 ± 0.0041
92 | ACATAGCG | 0.00456 ± 0.11
93 | AGGTATCG | -0.0734 ± 0.073
94 | AAGGTTTA | -0.18 ± 0.048
95 | AGATTGTC | -0.0414 ± 0.0031
96 | CATATTGG | 0.251 ± 0.0054
97 | CTGTAAAA | 0.102 ± 0.0073
98 | GGGCAAAC | -0.0742 ± 0.046
99 | ACCCCTAT | 0.267 ± 0.044
100 | ACGGGATA | 0.146 ± 0.0045

Row | Sequence | PBM 8-mer E-score
101 | GCTTAGTA | 0.0418 ± 0.019
102 | AACTGATG | -0.0947 ± 0.093
103 | ATACATAA | 0.0924 ± 0.008
104 | AACTACAG | -0.122 ± 0.011
105 | CACCAACA | 0.106 ± 0.0083
106 | CAAAACTA | 0.103 ± 0.013
107 | CGGGATAG | -0.0726 ± 0.029
108 | CAGTTCGC | -0.0265 ± 0.073
109 | AGTCGCAA | 0.119 ± 0.018
110 | AGTGAATA | -0.07056 ± 0.00064
111 | GATCAACA | -0.111 ± 0.05
112 | AGTTGAAA | -0.0343 ± 0.15
113 | AGGCCCGA | -0.161 ± 0.0046
114 | GCGCGCAC | 0.203 ± 0.035
115 | CGGCGGCA | -0.192 ± 0.016
116 | AACGTGAG | 0.0157 ± 0.023
117 | AAAACATT | 0.0666 ± 0.088
118 | AAAATAAC | 0.2 ± 0.041
119 | ACACGTGA | 0.412 ± 0.034
120 | GCGCCCCA | 0.135 ± 0.0094
121 | ACGTATAT | 0.145 ± 0.039
122 | CCGATAAG | -0.181 ± 0.034
123 | GCTATATA | 0.149 ± 0.013
124 | GATAATCA | 0.291 ± 0.0043
125 | AGAATTTC | -0.0921 ± 0.041

Row | Sequence | PBM 8-mer E-score
126 | CGTGGGGA | 0.1018 ± 0.00016
127 | CCCACCTC | -0.0411 ± 0.14
128 | ATGCATGG | 0.13 ± 0.055
129 | CATATTAA | 0.247 ± 0.019
130 | ATTATAAA | 0.263 ± 0.069
131 | CGCGCGTC | 0.28 ± 0.0065
132 | AATAAATA | 0.0526 ± 0.066
133 | AACATAAA | 0.164 ± 0.097
134 | CAAAGCGC | -0.0804 ± 0.097
135 | TGTTAGAA | 0.125 ± 0.12
136 | AGACCCCA | 0.284 ± 0.052
137 | CATTATAC | 0.218 ± 0.0061
138 | CTCTTGGA | -0.112 ± 0.014
139 | CATGTAAA | 0.12 ± 0.055
140 | AAAGCTAT | 0.0921 ± 0.032
141 | GACTAACA | 0.0143 ± 0.0082
142 | AGCATGAA | 0.174 ± 0.04
143 | ACGTTATG | 0.284 ± 0.0056
144 | AATTAGTA | 0.268 ± 0.0095
145 | GGCAGTAC | 0.105 ± 0.086
146 | CTAGGACC | -0.182 ± 0.025
147 | CCCTCGCA | 0.109 ± 0.031
148 | AGAGGACT | -0.0403 ± 0.059
149 | CGTGACTA | 0.0126 ± 0.018
150 | GGATGTTA | 0.196 ± 0.022

Row | Sequence | PBM 8-mer E-score
151 | GATGCGCC | -0.0256 ± 0.014
152 | CGACAATA | 0.0335 ± 0.093
153 | AGATATAC | 0.146 ± 0.046
154 | CCGTTACA | 0.0269 ± 0.097
155 | CATACTAC | 0.0746 ± 0.039
156 | CATTAAGA | 0.237 ± 0.056
157 | GAACGTAC | -0.045 ± 0.0085
158 | GAGCTGAA | 0.0148 ± 0.13
159 | ACTTCACA | 0.00636 ± 0.061
160 | GATTAAGA | -0.00249 ± 0.0063
161 | GAAGCCCC | -0.0537 ± 0.047
162 | AAAAAGCT | 0.282 ± 0.011
163 | CATAAAAA | 0.17 ± 0.062
164 | CGATGACC | -0.245 ± 0.045
165 | TCGTCTCA | -0.0634 ± 0.048
166 | AACAGATA | -0.0996 ± 0.022
167 | CCAAGGGG | -0.104 ± 0.046
168 | CCGTGCTC | -0.119 ± 0.14
169 | AATACAAA | 0.28 ± 0.018
170 | ACCCCAAT | 0.248 ± 0.017
171 | CGCATGCA | 0.161 ± 0.026
172 | GCATGCGA | 0.3 ± 0.012
